# Positions count from the first letter of the chain named.
# Legend:
# Test in all cases: PBM; 200 nM protein, PBS
# Details in all cases: dsDNA, one strand shown
# NKX2-4 [1] = biological target: T1, NKX2-4 (Homo sapiens, UniProt Q9H2Z4 175-261, P217L)
# T1 sequence: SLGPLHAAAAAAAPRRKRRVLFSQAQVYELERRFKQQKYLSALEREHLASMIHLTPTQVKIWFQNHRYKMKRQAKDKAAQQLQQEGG
# NKX2-4 [2] = biological target: T2, NKX2-4 (Homo sapiens, UniProt Q9H2Z4 175-261, T231S)
# T2 sequence: T1 sequence with L43P, T57S
# NKX2-4 [3] = biological target: T3, NKX2-4 (Homo sapiens, UniProt Q9H2Z4 175-261)
# T3 sequence: T1 sequence with L43P
# NKX2-4 [4] = biological target: T4, NKX2-4 (Homo sapiens, UniProt Q9H2Z4 175-261, R246Q)
# T4 sequence: T1 sequence with L43P, R72Q
Sequence,binding signal (NKX2-4 [1]),binding signal (NKX2-4 [2]),binding signal (NKX2-4 [3]),binding signal (NKX2-4 [4])
CACTCGAG,"12.4 upbm affinity estimate (log intensity, higher = more binding, comparable within an allelic series)","12.8 upbm affinity estimate (log intensity, higher = more binding, comparable within an allelic series)","12.4 upbm affinity estimate (log intensity, higher = more binding, comparable within an allelic series)","13 upbm affinity estimate (log intensity, higher = more binding, comparable within an allelic series)"
TCCACTAA,"11.6 upbm affinity estimate (log intensity, higher = more binding, comparable within an allelic series)","11.7 upbm affinity estimate (log intensity, higher = more binding, comparable within an allelic series)","11.5 upbm affinity estimate (log intensity, higher = more binding, comparable within an allelic series)","11.7 upbm affinity estimate (log intensity, higher = more binding, comparable within an allelic series)"
ATCCGGTG,"9.47 upbm affinity estimate (log intensity, higher = more binding, comparable within an allelic series)","9.42 upbm affinity estimate (log intensity, higher = more binding, comparable within an allelic series)","9.41 upbm affinity estimate (log intensity, higher = more binding, comparable within an allelic series)","9.45 upbm affinity estimate (log intensity, higher = more binding, comparable within an allelic series)"
GACACCGC,"9.33 upbm affinity estimate (log intensity, higher = more binding, comparable within an allelic series)","9.29 upbm affinity estimate (log intensity, higher = more binding, comparable within an allelic series)","9.43 upbm affinity estimate (log intensity, higher = more binding, comparable within an allelic series)","9.52 upbm affinity estimate (log intensity, higher = more binding, comparable within an allelic series)"
ACGCCTTG,"9.82 upbm affinity estimate (log intensity, higher = more binding, comparable within an allelic series)","9.81 upbm affinity estimate (log intensity, higher = more binding, comparable within an allelic series)","9.74 upbm affinity estimate (log intensity, higher = more binding, comparable within an allelic series)","9.73 upbm affinity estimate (log intensity, higher = more binding, comparable within an allelic series)"
GATCGGCC,"9.8 upbm affinity estimate (log intensity, higher = more binding, comparable within an allelic series)","9.89 upbm affinity estimate (log intensity, higher = more binding, comparable within an allelic series)","9.87 upbm affinity estimate (log intensity, higher = more binding, comparable within an allelic series)","9.9 upbm affinity estimate (log intensity, higher = more binding, comparable within an allelic series)"
ACCGTCTG,"9.6 upbm affinity estimate (log intensity, higher = more binding, comparable within an allelic series)","9.59 upbm affinity estimate (log intensity, higher = more binding, comparable within an allelic series)","9.56 upbm affinity estimate (log intensity, higher = more binding, comparable within an allelic series)","9.61 upbm affinity estimate (log intensity, higher = more binding, comparable within an allelic series)"
TCCACTCA,"12.4 upbm affinity estimate (log intensity, higher = more binding, comparable within an allelic series)","12.8 upbm affinity estimate (log intensity, higher = more binding, comparable within an allelic series)","12.3 upbm affinity estimate (log intensity, higher = more binding, comparable within an allelic series)","12.8 upbm affinity estimate (log intensity, higher = more binding, comparable within an allelic series)"
ACCAACGG,"9.32 upbm affinity estimate (log intensity, higher = more binding, comparable within an allelic series)","9.25 upbm affinity estimate (log intensity, higher = more binding, comparable within an allelic series)","9.28 upbm affinity estimate (log intensity, higher = more binding, comparable within an allelic series)","9.29 upbm affinity estimate (log intensity, higher = more binding, comparable within an allelic series)"
GAGTGTCC,"11.9 upbm affinity estimate (log intensity, higher = more binding, comparable within an allelic series)","12.2 upbm affinity estimate (log intensity, higher = more binding, comparable within an allelic series)","11.8 upbm affinity estimate (log intensity, higher = more binding, comparable within an allelic series)","12.2 upbm affinity estimate (log intensity, higher = more binding, comparable within an allelic series)"
CTCGAGTA,"12.3 upbm affinity estimate (log intensity, higher = more binding, comparable within an allelic series)","12.6 upbm affinity estimate (log intensity, higher = more binding, comparable within an allelic series)","12.1 upbm affinity estimate (log intensity, higher = more binding, comparable within an allelic series)","12.6 upbm affinity estimate (log intensity, higher = more binding, comparable within an allelic series)"
GTGGCCAC,"10.2 upbm affinity estimate (log intensity, higher = more binding, comparable within an allelic series)","10.2 upbm affinity estimate (log intensity, higher = more binding, comparable within an allelic series)","10.2 upbm affinity estimate (log intensity, higher = more binding, comparable within an allelic series)","10.3 upbm affinity estimate (log intensity, higher = more binding, comparable within an allelic series)"
CAGGCATG,"9.76 upbm affinity estimate (log intensity, higher = more binding, comparable within an allelic series)","9.76 upbm affinity estimate (log intensity, higher = more binding, comparable within an allelic series)","9.66 upbm affinity estimate (log intensity, higher = more binding, comparable within an allelic series)","9.82 upbm affinity estimate (log intensity, higher = more binding, comparable within an allelic series)"
TCATCGAA,"11.4 upbm affinity estimate (log intensity, higher = more binding, comparable within an allelic series)","11.5 upbm affinity estimate (log intensity, higher = more binding, comparable within an allelic series)","11.2 upbm affinity estimate (log intensity, higher = more binding, comparable within an allelic series)","11.5 upbm affinity estimate (log intensity, higher = more binding, comparable within an allelic series)"
ATGTGCGC,"9.81 upbm affinity estimate (log intensity, higher = more binding, comparable within an allelic series)","9.85 upbm affinity estimate (log intensity, higher = more binding, comparable within an allelic series)","9.82 upbm affinity estimate (log intensity, higher = more binding, comparable within an allelic series)","9.8 upbm affinity estimate (log intensity, higher = more binding, comparable within an allelic series)"
ATCCCTCC,"9.86 upbm affinity estimate (log intensity, higher = more binding, comparable within an allelic series)","9.87 upbm affinity estimate (log intensity, higher = more binding, comparable within an allelic series)","9.86 upbm affinity estimate (log intensity, higher = more binding, comparable within an allelic series)","9.77 upbm affinity estimate (log intensity, higher = more binding, comparable within an allelic series)"
CTTCTCAA,"11.7 upbm affinity estimate (log intensity, higher = more binding, comparable within an allelic series)","11.9 upbm affinity estimate (log intensity, higher = more binding, comparable within an allelic series)","11.5 upbm affinity estimate (log intensity, higher = more binding, comparable within an allelic series)","11.9 upbm affinity estimate (log intensity, higher = more binding, comparable within an allelic series)"

Sequence,binding signal (NKX2-4 [1]),binding signal (NKX2-4 [2]),binding signal (NKX2-4 [3]),binding signal (NKX2-4 [4])
CCCTGCAG,"9.9 upbm affinity estimate (log intensity, higher = more binding, comparable within an allelic series)","9.92 upbm affinity estimate (log intensity, higher = more binding, comparable within an allelic series)","9.89 upbm affinity estimate (log intensity, higher = more binding, comparable within an allelic series)","9.93 upbm affinity estimate (log intensity, higher = more binding, comparable within an allelic series)"
CTAGGCCA,"9.82 upbm affinity estimate (log intensity, higher = more binding, comparable within an allelic series)","9.87 upbm affinity estimate (log intensity, higher = more binding, comparable within an allelic series)","9.84 upbm affinity estimate (log intensity, higher = more binding, comparable within an allelic series)","9.9 upbm affinity estimate (log intensity, higher = more binding, comparable within an allelic series)"
TGCCCCCA,"9.77 upbm affinity estimate (log intensity, higher = more binding, comparable within an allelic series)","9.8 upbm affinity estimate (log intensity, higher = more binding, comparable within an allelic series)","9.76 upbm affinity estimate (log intensity, higher = more binding, comparable within an allelic series)","9.88 upbm affinity estimate (log intensity, higher = more binding, comparable within an allelic series)"
ACGCAGTG,"9.7 upbm affinity estimate (log intensity, higher = more binding, comparable within an allelic series)","9.67 upbm affinity estimate (log intensity, higher = more binding, comparable within an allelic series)","9.6 upbm affinity estimate (log intensity, higher = more binding, comparable within an allelic series)","9.5 upbm affinity estimate (log intensity, higher = more binding, comparable within an allelic series)"
CGGCGTTA,"9.81 upbm affinity estimate (log intensity, higher = more binding, comparable within an allelic series)","9.61 upbm affinity estimate (log intensity, higher = more binding, comparable within an allelic series)","9.82 upbm affinity estimate (log intensity, higher = more binding, comparable within an allelic series)","9.89 upbm affinity estimate (log intensity, higher = more binding, comparable within an allelic series)"
ACGGCGAC,"9.81 upbm affinity estimate (log intensity, higher = more binding, comparable within an allelic series)","9.82 upbm affinity estimate (log intensity, higher = more binding, comparable within an allelic series)","9.78 upbm affinity estimate (log intensity, higher = more binding, comparable within an allelic series)","9.81 upbm affinity estimate (log intensity, higher = more binding, comparable within an allelic series)"
GCACTCAA,"12.5 upbm affinity estimate (log intensity, higher = more binding, comparable within an allelic series)","12.9 upbm affinity estimate (log intensity, higher = more binding, comparable within an allelic series)","12.4 upbm affinity estimate (log intensity, higher = more binding, comparable within an allelic series)","13 upbm affinity estimate (log intensity, higher = more binding, comparable within an allelic series)"
CCCAAACG,"9.71 upbm affinity estimate (log intensity, higher = more binding, comparable within an allelic series)","9.8 upbm affinity estimate (log intensity, higher = more binding, comparable within an allelic series)","9.76 upbm affinity estimate (log intensity, higher = more binding, comparable within an allelic series)","9.88 upbm affinity estimate (log intensity, higher = more binding, comparable within an allelic series)"
CGCGGCCC,"9.94 upbm affinity estimate (log intensity, higher = more binding, comparable within an allelic series)","9.93 upbm affinity estimate (log intensity, higher = more binding, comparable within an allelic series)","10 upbm affinity estimate (log intensity, higher = more binding, comparable within an allelic series)","9.94 upbm affinity estimate (log intensity, higher = more binding, comparable within an allelic series)"
CCCGCAGG,"8.95 upbm affinity estimate (log intensity, higher = more binding, comparable within an allelic series)","8.81 upbm affinity estimate (log intensity, higher = more binding, comparable within an allelic series)","9.01 upbm affinity estimate (log intensity, higher = more binding, comparable within an allelic series)","8.96 upbm affinity estimate (log intensity, higher = more binding, comparable within an allelic series)"
CAGTGACC,"9.77 upbm affinity estimate (log intensity, higher = more binding, comparable within an allelic series)","9.84 upbm affinity estimate (log intensity, higher = more binding, comparable within an allelic series)","9.8 upbm affinity estimate (log intensity, higher = more binding, comparable within an allelic series)","9.7 upbm affinity estimate (log intensity, higher = more binding, comparable within an allelic series)"
CTTGAGGA,"11.9 upbm affinity estimate (log intensity, higher = more binding, comparable within an allelic series)","12.3 upbm affinity estimate (log intensity, higher = more binding, comparable within an allelic series)","11.8 upbm affinity estimate (log intensity, higher = more binding, comparable within an allelic series)","12.2 upbm affinity estimate (log intensity, higher = more binding, comparable within an allelic series)"
CAAACCCG,"9.56 upbm affinity estimate (log intensity, higher = more binding, comparable within an allelic series)","9.55 upbm affinity estimate (log intensity, higher = more binding, comparable within an allelic series)","9.55 upbm affinity estimate (log intensity, higher = more binding, comparable within an allelic series)","9.6 upbm affinity estimate (log intensity, higher = more binding, comparable within an allelic series)"
CTCTTGAA,"12.5 upbm affinity estimate (log intensity, higher = more binding, comparable within an allelic series)","12.8 upbm affinity estimate (log intensity, higher = more binding, comparable within an allelic series)","12.3 upbm affinity estimate (log intensity, higher = more binding, comparable within an allelic series)","13 upbm affinity estimate (log intensity, higher = more binding, comparable within an allelic series)"
GTGAAGGA,"11.6 upbm affinity estimate (log intensity, higher = more binding, comparable within an allelic series)","12 upbm affinity estimate (log intensity, higher = more binding, comparable within an allelic series)","11.5 upbm affinity estimate (log intensity, higher = more binding, comparable within an allelic series)","11.6 upbm affinity estimate (log intensity, higher = more binding, comparable within an allelic series)"
CCAGAGAC,"9.71 upbm affinity estimate (log intensity, higher = more binding, comparable within an allelic series)","9.67 upbm affinity estimate (log intensity, higher = more binding, comparable within an allelic series)","9.71 upbm affinity estimate (log intensity, higher = more binding, comparable within an allelic series)","9.63 upbm affinity estimate (log intensity, higher = more binding, comparable within an allelic series)"
AACGCCAG,"9.74 upbm affinity estimate (log intensity, higher = more binding, comparable within an allelic series)","9.82 upbm affinity estimate (log intensity, higher = more binding, comparable within an allelic series)","9.78 upbm affinity estimate (log intensity, higher = more binding, comparable within an allelic series)","9.89 upbm affinity estimate (log intensity, higher = more binding, comparable within an allelic series)"

# Source: article PMC11006913
